Bioassay records deposited in PubChem by Sanford-Burnham Center for Chemical Genomics.
DUSP3 inh: VHR1 phosphatase inhibitors, primary screen, biochemical, colorimetric, HTS | Dual specificity protein phosphatase 3 (Homo sapiens), P51452 | recombinant VHR phosphatase, colorimetric substrate read-out | 0.7% of 50,000 active | AID 1992, 2009 | inhibition, % at 20 µM; in the data active means inhibition above about 60%
Target sequence (P51452 whole entry, looked up): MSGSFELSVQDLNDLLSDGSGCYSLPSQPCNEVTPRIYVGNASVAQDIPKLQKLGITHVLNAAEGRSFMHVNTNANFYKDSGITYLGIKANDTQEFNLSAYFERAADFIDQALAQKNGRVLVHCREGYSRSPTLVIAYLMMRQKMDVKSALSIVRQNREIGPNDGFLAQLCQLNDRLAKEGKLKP
* marks the source's active call; other numbers are inactive results. The full list was thinned out, with hits kept by preference.

SMILES	DUSP3 inh
O=C(O)CN1C(=O)/C(=C\c2ccc(-c3ccccc3Cl)o2)SC1=S	83*
O=C(NCCCNc1ccc([N+](=O)[O-])cc1)c1ccc(Cl)cc1	-24
CCc1ccccc1N(CC(=O)Nc1ccccc1Br)S(C)(=O)=O	-7
CCC1=NN2C(=N)/C(=C/c3ccc(-c4cccc([N+](=O)[O-])c4)o3)C(=O)N=C2S1	0
Oc1[nH]c2ccccc2c1N=Nc1cccc(C(F)(F)F)c1	-24
N#Cc1c(-c2ccccc2)cc(-c2ccccc2Cl)c(C#N)c1N	7
CCc1ncc(C(O)(c2ccccc2)c2ccc(C)cc2)n1C (configuration not stated)	2
O=C1NC(=S)N(c2ccccc2F)C(=O)C1=Cc1ccco1	87*
COC1=CC(CC(=O)c2ccc(OC)cc2)C(C(=O)c2ccccc2Cl)C=C1OC (configuration not stated)	9
Cc1ccc(S(=O)(=O)/N=C2\C=CC(=O)C=C2Cl)cc1	60
O=C(COc1ccc(Cl)cc1)Nc1nc(-c2ccc(Cl)cc2)cs1	2
Cc1ccc(N2NC(=O)/C(=C/c3ccc(-c4ccc5c(c4)COC5=O)o3)C2=O)cc1C	85*
O=C(O)C(Cc1ccccc1)N1C(=O)/C(=C/c2cccc3ccccc23)SC1=S (configuration not stated)	-13
COc1ccc(-c2ccc(/C=C3\C(=O)NC(=O)N(c4ccc(Cl)cc4)C3=O)o2)c([N+](=O)[O-])c1	2
COC(=O)C1C2C(=O)N(c3ccc([N+](=O)[O-])cc3)C(=O)C12c1ccc(Cl)cc1 (configuration not stated)	102*
CCC1=NN2C(=N)/C(=C/c3ccc(OCc4ccc(Br)cc4)c(OC)c3)C(=O)N=C2S1	6
Cc1[nH]c2ccccc2c1/C=C/c1nc2ccccc2c(=O)n1-c1ccc([N+](=O)[O-])cc1	8
COc1ccc2c(c1)-c1c(ssc1=S)C(C)(C)N2C(=O)CC(C)C	28
C#CCOc1ccc(/C=C2\C(=O)NC(=O)N(c3ccc(C)cc3)C2=O)cc1Br	4
CN1CCC(=NNC(=O)c2cccc([N+](=O)[O-])c2)CC1	-14
CCOC(=O)c1ccc(N2C(=O)C=CC2=O)cc1	49
COC(=O)c1ccc(-n2c(C)cc(/C=C3\NC(=S)NC3=O)c2C)cc1	111*
COc1cccc(N2C(=O)c3ccc(C(=O)NN4C(=O)c5ccccc5C4=O)cc3C2=O)c1	-8
COc1cc(C2CC(=O)Nc3c2ccc2ccccc32)cc(OC)c1OC(C)=O (configuration not stated)	2
Cc1ccc(C(=O)NC(=S)Nc2ncc(C(F)(F)F)cc2Cl)cc1	8
SMILES	DUSP3 inh
O=C(Nc1ccc(F)cc1)Nc1cccc2cccnc12	-12
O=C(O)c1cccc2c1NC(c1cccc(Cl)c1Cl)C1CC=CC21 (configuration not stated)	-5
COC(=O)c1ccc(COc2ccc3c(oc(=O)c4ccccc43)c2C)cc1	-5
Cc1cccc(CC2S/C(=N/N=C/c3cccc([N+](=O)[O-])c3)N(c3ccccc3)C2=O)c1 (configuration not stated)	-40
COc1ccc(C2CC(=O)Nc3c2cc(Br)c2ccccc32)c(OC)c1 (configuration not stated)	112*
Nc1ccc(C2=Nc3cccc4cccc(c34)N2)cc1	85*
CC(C)c1ccc(/C=C2\SC(=S)NC2=O)cc1	-15
CCOc1cccc(C(=O)Nc2nc(-c3ccc(C)cc3)cs2)c1	8
CC(C)C1=NN2C(=N)/C(=C/c3ccc(Sc4ccc(Cl)cc4)o3)C(=O)N=C2S1	110*
CCOc1ccc(C(=O)Nc2ccc(OC)cc2OC)cc1OCC	-18
CCN(CC)CCn1c2ccccc2n2cc(-c3ccc(C)cc3)nc12	0
CC(=O)OC1COC(n2ncc(=O)[nH]c2=S)C(OC(C)=O)C1OC(C)=O (configuration not stated)	-5
CSc1ccc(C2CC(=O)Nc3c2cc(Br)c2ccccc32)cc1 (configuration not stated)	28
O=C(Nc1ccc(NC(=O)c2cc([N+](=O)[O-])ccc2Cl)cc1)c1ccc(Br)cc1	-2
N#C/C(=C\c1ccc(-c2ccc3c(c2)COC3=O)o1)c1nc2ccccc2[nH]1	64*
COC(=O)c1ccc(-c2ccc(/C=c3/sc4nc5ccccc5n4c3=O)o2)cc1	-2
CC1=C(C(=O)OC(C)C)C(c2ccc(Br)cc2)C2=C(CC(c3ccc(Cl)cc3)CC2=O)N1 (configuration not stated)	-19
CCC1CCc2c(sc(N)c2C#N)C1 (configuration not stated)	-16
Cc1ccc(NC(=O)C2C3C4CCC(C4)C23)cc1 (configuration not stated)	-22
O=C(/C=C/c1ccco1)Nc1ccc(O)c(-c2nc3ccccc3o2)c1	18
CC(=O)Oc1ccc(NC(=O)CC2Sc3ccccc3NC2=O)cc1 (configuration not stated)	-12
O=c1c2ccccc2[nH]c(=S)n1Cc1ccccc1	-8
Cc1ccc(S(=O)(=O)Oc2cccc(/C=C3/SC(=S)N(Cc4ccccc4)C3=O)c2)cc1	108*
